Laboratory results as given in PubChem BioAssay (EPA / NIEHS).
Results filed as inconclusive are left out. Calls of active or inactive are those of the source. Rule for the calls: active = hit-call score of the fitted dose curve at least 0.9, where 1 is the maximum; inconclusive = response in the unintended direction; inactive = score below 0.9.

Each compound was assayed against rat Somatostatin Receptor (SST), Sstr1 (gene 25033) (UniProt P28646) (assay: NVS_GPCR_rSST: NovaScreen (NVS) G Protein-Coupled Receptor Assay for rat Somatostatin Receptor (SST) (AID 2283314)).
Procedure: NVS_GPCR_rSST is a biochemical, single-readout assay that uses extracted gene-proteins from Rat forebrain membranes in a tissue-based cell-free assay. Measurements were taken 1 hour after chemical dosing in a 96-well plate.NVS_GPCR_rSST is one of one assay component(s) measured or calculated from the NVS_GPCR_rSST assay. It is designed to make measurements of radioligand binding, a form of binding reporter, as detected with scintillation counting signals by Filter-based radiodetection technology.Data from the assay component NVS_GPCR_rSST was analyzed into 1 assay endpoint. This assay endpoint, NVS_GPCR_rSST, was analyzed in the positive analysis fitting direction relative to DMSO as the negative control and baseline of activity. Using a type of binding reporter, loss-of-signal activity can be used to understand changes in the binding as they relate to the gene Sstr1. Furthermore, this assay endpoint can be referred to as a primary readout, because the performed assay has only produced 1 assay endpoint. To generalize the intended target to other relatable targets, this assay endpoint is annotated to the gpcr intended target family, where the subfamily is rhodopsin-like receptor.
Binding assays used specific radioligands (tritiated, iodinated) with non-radioactive competitive displacement ligands in agonist or antagonist protocols (as indicated) and various reference compounds and inhibitors to titrate specific binding to receptors and transporters. Most enzyme assays (CYPs, kinases, phosphatases, proteases, HDACs) used recombinant protein and specific substrates (fluorescence mostly, some colorimetric and radioactive) and inhibitors, followed by a biochemical separation of substrate and product. All assays for the biochemical HTS were initially run in duplicate at a single concentration (10 uM for CYP450 assays and 25 uM for all others). Assay-chemical combinations meeting a pre-defined threshold (e.g., 30% inhibition and other criteria defined below) were then run in singleton concentration-response format with maximum concentration of 20 uM for CYPs and 50 uM for all others. Each assay was run with positive and negative controls, and concurrent controls on every plate. The follow-up (secondary) screen tested active chemical-pairs in concentration series, as well as a few additional assays not tested in the primary screen, some selected negative inactives, and several cases re-run in the concentration series for confirmatory purposes.

rat Somatostatin Receptor (SST), Sstr1 (gene 25033), sequence (P28646 whole entry, looked up): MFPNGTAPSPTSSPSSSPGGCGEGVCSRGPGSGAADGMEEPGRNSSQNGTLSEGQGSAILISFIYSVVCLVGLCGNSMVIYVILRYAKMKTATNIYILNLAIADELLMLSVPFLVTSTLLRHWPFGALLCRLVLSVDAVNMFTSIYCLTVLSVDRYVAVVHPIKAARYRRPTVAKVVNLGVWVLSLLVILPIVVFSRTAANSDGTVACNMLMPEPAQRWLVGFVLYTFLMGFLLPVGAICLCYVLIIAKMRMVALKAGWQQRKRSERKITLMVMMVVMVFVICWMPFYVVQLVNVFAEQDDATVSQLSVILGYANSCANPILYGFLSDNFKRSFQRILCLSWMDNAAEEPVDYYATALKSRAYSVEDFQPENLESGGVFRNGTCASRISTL

AC50, active:
CC/C(=C(/CC)c1ccc(O)cc1)c1ccc(O)cc1 25 µM
CCOC(=O)O[C@H](C)OC(=O)c1ccc2c(c1)cc(C(=O)NC1CCN(C(C)C)CC1)n2Cc1cc(-c2ccc(Cl)s2)on1 14.9 µM
COc1ccc2cc(S(=O)(=O)N[C@H](CC(=O)N[C@H](Cc3ccc(CN4[C@H](C)CCC[C@@H]4C)cc3)C(=O)N(C)C(C)C)c3ccc4c(c3)OCO4)ccc2c1 5.07 µM
CN(C)C(=O)C1(N2CCCCC2)CCN(CC[C@@]2(c3ccc(Cl)c(Cl)c3)CN(C(=O)c3ccccc3)CCO2)CC1 12.6 µM
NCc1cccc(C2CCN(C(=O)c3ccc(C#Cc4ccccc4F)o3)CC2)c1 15 µM

outcome, inactive:
O=c1[nH]sc2ccccc12
CN(C)c1ccc(C(=C2C=CC(=[N+](C)C)C=C2)c2ccc(N(C)C)cc2)cc1
